Results filed as inconclusive are left out. Calls of active or inactive are those of the source. Unless noted, calls follow the shape of the dose curve; as a rule, active = well fitted curve in the direction sought with a large enough effect; inconclusive = small, poorly fitted or top-dose-only effect, or another doubt; inactive = no such curve, though single readings can be large; an effect the other way counts as inactive or inconclusive.
How the values were obtained:
[1] = AP1 Signaling Pathway (AID 357; active = well fitted curve in either direction with a large enough effect, not every such curve was filed as active;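 also: ME-180 reporter cells stimulated with EGF at its EC50 level; % is scaled to controls: 0 for no effect and ±100 for the full control effect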)
In short: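 First, ME-180 AP-1-bla cells were cultured overnight at 37 °C in low-serum Opti-MEM. Next, titrated compounds with EC50 EGF were incubated 5 hours. Finally, CCF4 was added for 2.5 hours and the 460/530 nm ratio recorded.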

[2] = NFAT Signaling Pathway (AID 444; active = well fitted curve in either direction with a large enough effect, not every such curve was filed as active;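 also: carbachol stimulus at about its EC50 of 1 µM final; % is scaled to controls: 0 for no effect and ±100 for the full control effect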); settings: Jurkat NFAT-bla M1, carbachol, beta-lactamase ratio, 5 h; at 38 µM (top of the series)
In short: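 Read-out: CCF4 FRET ratio (460 nm/530 nm) after 1 h RT dye loading, used for %activity and AC50 from titration series. Cells: Jurkat NFAT-β-lactamase/M1 line, treated with compound plus 1 uM carbachol for 5 h, 37 °C.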

[3] = Stat Signaling Pathway (AID 446; active = well fitted curve in either direction with a large enough effect, not every such curve was filed as active;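 also: ME-180 cervical cancer cells given 40 pM IL-6 alongside compound; SIE-controlled beta-lactamase reporter measured as 460/530 nm FRET emission ratio; % is scaled to controls: 0 for no effect and ±100 for the full control effect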)
In short: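 IL-6/STAT signaling read in ME-180 cells via an SIE beta-lactamase reporter. Stimulus was 40 pM IL-6 (its AC50) for 5 hrs, so both activation and inhibition register.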

[4] = molecular target: Glucocorticoid receptor (Homo sapiens) (UniProt P04150); assay: GR-GFP Redistribution (AID 450;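 active = compounds whose dose series gives a full or clear partial fitted curve of increased nuclear translocation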; also: potency is read from the fitted curve at half-maximal effect); settings: U2OS GR-GFP nuclear translocation, laser cytometry, 2 h
[5] = molecular target: Glucocorticoid receptor (Homo sapiens) (UniProt P04150); assay: GR-EFC Redistribution (AID 451; calls by dose curve; also: potency is read from the fitted curve at half-maximal effect); settings: CHO-K1 GR-EFC translocation, beta-gal luminescence, 2 h
In short: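 Translocation of GR-ED fusion to nuclear EA restores b-gal, read by luminescence after 1 h room-temperature detection. Engineered CHO-K1 biosensor cells, 1,000/well, exposed 2 h at 37 C to titrations up to 46 uM final.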

[6] = molecular target: Mitogen-activated protein kinase 10 (Mus musculus) (UniProt Q61831); assay: JNK3 AlphaScreen Assay (AID 530; active = well fitted curve in either direction with a large enough effect, not every such curve was filed as active;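 also: kinase came from lysate of stimulated human HepG2 cells; signal reports phosphorylation of biotinylated GST-cJun 1-79 at Ser73 with 10 µM ATP; % is scaled to controls: 0 for no effect and ±100 for the full control effect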)
In short: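 Compound titrations were preincubated 15 minutes at room temperature with substrate, antibody and pre-activated JNK3-containing HepG2 lysate. Reactions were started with 10 uM ATP and stopped with EDTA-containing bead buffer for AlphaScreen detection.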

[7] = molecular target: 3',5'-cyclic-AMP phosphodiesterase 4B (Homo sapiens) (UniProt Q07343); assay: qHTS Assay for Inhibitors of PDE-IV (AID 607; active = well fitted activation curve with a large enough effect in the main read-out, with a control signal flat, not every such curve was filed as active; also: % of control where 0% means no effect)
In short: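 Live HEK293 cells with a modified cyclic nucleotide-gated (CNG) channel report intracellular cAMP via membrane-potential dye fluorescence (ex 535/em 590 nm). Endogenous PDE-IV was targeted. Compounds were tested at up to 22.9 uM final; RO 20-1724 100 uM served as control.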

[8] = molecular target: Guanine nucleotide-binding protein G(i) subunit alpha-1 (Homo sapiens) (UniProt P63096); assay: qHTS Assay for Inhibitors of RGS12 GoLoco Motif Activity (Green Fluorophore) (AID 879);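 also: 0% = labeled peptide with Gαi1 and full inhibition = labeled peptide alone without protein; negative values mean loss of peptide binding seen as reduced polarization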
In short: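 Fluorescence polarization assay: 50 nM Gαi1 with 10 nM FITC-labeled RGS12 GoLoco peptide in 10 mM Tris pH 7.5, 150 mM NaCl, 0.1 mM GDP, 0.05% NP40, 10 min at room temperature with compound.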

[9] = molecular target: Pyruvate kinase (Leishmania mexicana) (UniProt Q27686); assay: qHTS Validation Assay for Inhibitors of Leishmania Mexicana Pyruvate Kinase (AID 945);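 also: 0% = DMSO only neutral control wells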
In short: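 Compounds are tested as eight-point concentration series. Reactions contain 0.2 nM LmPYK E451W, 0.5 mM PEP, 0.1 mM ADP, 7 mM MgCl2 and 50 mM KCl at pH 7.2, run 1 h at room temperature, then read by PKLight luminescence.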

[10] = molecular target: Pyruvate kinase PKM (Homo sapiens) (UniProt P14618); assay: qHTS Assay for Activators of Human Muscle Pyruvate Kinase (AID 954; active = well fitted curve in the direction sought with a large enough effect, not every such curve was filed as active;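 also: 0% = uninhibited enzyme and -100% = no enzyme or full thiadiazolimine inhibition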)
In short: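 Enzyme was run at intermediate activity so both inhibitors and activators could be detected. ATP formed from ADP and PEP by 0.1 nM human PKM2 during a 1 h room-temperature incubation was quantified by coupled luciferase luminescence.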

[11] = molecular target: Alpha-galactosidase (Coffea arabica) (UniProt Q42656); assay: Counterscreen for Glucocerebrosidase Inhibitors: qHTS Assay for Coffee Bean alpha-Galactosidase at pH 4.5 (AID 957);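 also: plate controls were enzyme alone for no effect and no enzyme for full effect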
In short: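 Coffee bean enzyme (2 nM) with 80 uM 4-methylumbelliferyl alpha-D-galactopyranoside in 50 mM citric acid, 0.005% Tween-20, pH 4.5, 20 min at room temperature; compounds 0.7 nM–77 uM. Stopped at pH 10, fluorescence 365/440 nm; AC50 from Hill fits.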

[12] = molecular target: Alpha-galactosidase A (Homo sapiens) (UniProt P06280); assay: Counterscreen for Glucocerebrosidase Inhibitors: qHTS Assay for Human alpha-Galactosidase at pH 4.5 (AID 992); also: 0% is about no effect
In short: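 Read-out is 4-methylumbelliferone fluorescence (365 nm excitation, 440 nm emission) after a pH 10 NaOH/glycine stop. Reactions held 2 nM enzyme and 80 uM substrate at pH 4.5 for 20 min at room temperature.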

[13] = molecular target: alpha-glucosidase (Oryza sativa, rice) (UniProt Q653V4); assay: Counterscreen for Glucocerebrosidase Inhibitors: qHTS Assay for Rice alpha-Glucosidase at pH 5.0 (AID 997);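 also: 0% = full activity with enzyme and -100% = basal without enzyme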
In short: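 Rice alpha-glucosidase (4 nM final) with 400 uM 4-methylumbelliferyl-alpha-D-glucopyranoside in citrate buffer pH 5.0, 20 min at room temperature, stopped at pH 10; fluorescence 365/440 nm, compounds 0.7 nM–77 uM, AC50 from Hill fits.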

[14] = molecular target: Alpha-galactosidase (Coffea arabica) (UniProt Q42656); assay: Counterscreen for Glucocerebrosidase Inhibitors: qHTS Assay for Coffee Bean alpha-Galactosidase at pH 5.9 (AID 998);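 also: plate controls were uninhibited enzyme for no effect and no-enzyme basal signal for full effect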
In short: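 Compounds were titrated from 0.7 nM to 77 uM against green coffee bean alpha-galactosidase (2 nM) using 80 uM fluorogenic 4-methylumbelliferyl substrate. After 20 min at room temperature, reactions were stopped at pH 10 and read by fluorescence.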

[15] = molecular target: Ubiquitin carboxyl-terminal hydrolase 1 (Homo sapiens) (UniProt O94782); assay: Inhibitors of USP1/UAF1: Pilot qHTS (AID 504865);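 also: rhodamine fluorescence freed from ubiquitin-rhodamine substrate followed over time; top concentration of the series differs between compounds; % is scaled to controls: 0 for no effect and ±100 for the full control effect; nearly all actives have a fitted effect of over 35% in size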
In short: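 Deubiquitinase activity followed as kinetic rhodamine fluorescence release from 150 nM Ub-Rho. 1 nM USP1/UAF1 with compound, after 15 min room-temperature preincubation, in HEPES pH 7.8 buffer containing TCEP, EDTA, BSA and Tween-20.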

[16] = molecular target: DNA dC->dU-editing enzyme APOBEC-3G (Homo sapiens) (UniProt Q9HC16); assay: qHTS for inhibitors of Vif-A3G interactions: Validation (AID 588379); also: 0% is about no effect
In short: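 HeLa cells stably expressing Vif and A3G-eYFP, 700 cells/well, incubated overnight at 37 deg C, then exposed to compound overnight at 37 deg C. Inhibition of Vif-mediated degradation read as increased yellow fluorescence (Ex 488/Em 500-530) by laser-scanning cytometry.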

[17] = tested on: Zika virus NS2B-NS3 protease; assay: Primary screen GU AMC qHTS for Zika virus inhibitors (AID 1347154);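 also: 0% = no-inhibitor control and -100% = no-enzyme control; nearly all actives have a fitted effect of over 70% in size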
In short: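 Fluorogenic AMC-substrate cleavage by noncovalent NS2B-NS3 protease complex (25 nM, pH 8.0 Tris buffer with Tween 20) followed for 15 minutes at room temperature (~20% conversion). Percent inhibition from ex340/em450 signal change, fitted by 4-parameter Hill equation.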

[18] = Primary qHTS for small molecule stabilizers of the endoplasmic reticulum resident proteome: Secreted ER Calcium Modulated Protein (SERCaMP) assay (AID 1508630); also: % is scaled to controls: 0 for no effect and ±100 for the full control effect
In short: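 GLuc-SERCaMP-expressing SH-SY5Y cells, pretreated 16 h with compound, are challenged with thapsigargin to empty ER calcium stores; after 4 h, coelenterazine is added directly to the medium and luminescence is imaged.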

[19] = molecular target: Cytochrome P450 1A2 (Homo sapiens) (UniProt P05177); assay: p450-cyp1a2 (AID 410; calls by dose curve;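 also: -100% = full effect of reference inhibitor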)
In short: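 20nM CYP1A2 with 100uM Luciferin-ME (at Km) in 100mM KPO4; compound preincubated 10 min, NADPH regeneration added, 60 min at room temperature. Luciferin quantified by luminescence after detection reagent; normalized to 57 uM furafylline.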

[20] = qHTS Assay for Lipid Storage Modulators (AID 1519; calls by dose curve); settings: Drosophila S3 cells, BODIPY lipid droplet/cell ratio, laser cytometry, cells loaded with oleic acid; for activity change, negative = inhibition: at 57.5 µM (top of the series)
In short: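 Cells seeded at 5,000 per well were treated with compounds over a concentration series and loaded with oleic acid (400 uM, as added). Lipid droplet fluorescence (488 nm excitation, 500-530 nm channel) was read by laser-scanning cytometry and normalized to 20 uM Triacsin C.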

[21] = measured here: cell count channel max response
[22] = measured here: lipid channel max response

Sequence of Pyruvate kinase (Leishmania mexicana) (Q27686 2-499 E452W): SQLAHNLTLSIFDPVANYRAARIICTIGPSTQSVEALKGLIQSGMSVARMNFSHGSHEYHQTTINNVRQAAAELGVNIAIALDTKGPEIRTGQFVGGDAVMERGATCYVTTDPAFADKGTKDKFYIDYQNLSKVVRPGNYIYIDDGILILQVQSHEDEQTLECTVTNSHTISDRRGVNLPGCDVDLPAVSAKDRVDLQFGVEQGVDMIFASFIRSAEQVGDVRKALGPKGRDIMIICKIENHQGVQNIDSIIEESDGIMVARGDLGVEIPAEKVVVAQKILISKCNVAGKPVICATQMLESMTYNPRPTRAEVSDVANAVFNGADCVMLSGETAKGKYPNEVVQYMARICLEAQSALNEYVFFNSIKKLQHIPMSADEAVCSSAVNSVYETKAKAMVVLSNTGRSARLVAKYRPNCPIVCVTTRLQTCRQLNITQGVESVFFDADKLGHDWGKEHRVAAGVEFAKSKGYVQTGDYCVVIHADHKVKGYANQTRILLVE
Sequence of Pyruvate kinase PKM (Homo sapiens) (P14618 whole entry, looked up): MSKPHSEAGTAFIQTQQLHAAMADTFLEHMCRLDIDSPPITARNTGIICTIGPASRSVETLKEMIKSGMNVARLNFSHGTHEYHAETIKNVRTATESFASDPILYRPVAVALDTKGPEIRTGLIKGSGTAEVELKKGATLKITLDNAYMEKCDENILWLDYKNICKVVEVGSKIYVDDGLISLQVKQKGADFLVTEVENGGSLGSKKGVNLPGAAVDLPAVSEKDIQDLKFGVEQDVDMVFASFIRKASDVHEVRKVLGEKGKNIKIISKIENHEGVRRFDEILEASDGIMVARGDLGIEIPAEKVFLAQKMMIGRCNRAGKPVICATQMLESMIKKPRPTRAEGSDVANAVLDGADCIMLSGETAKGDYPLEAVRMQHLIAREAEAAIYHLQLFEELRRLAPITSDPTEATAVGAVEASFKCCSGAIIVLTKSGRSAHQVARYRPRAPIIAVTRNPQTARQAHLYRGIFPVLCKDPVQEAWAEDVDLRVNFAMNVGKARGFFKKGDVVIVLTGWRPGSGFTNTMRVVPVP
Sequence of Guanine nucleotide-binding protein G(i) subunit alpha-1 (Homo sapiens) (P63096 whole entry, looked up): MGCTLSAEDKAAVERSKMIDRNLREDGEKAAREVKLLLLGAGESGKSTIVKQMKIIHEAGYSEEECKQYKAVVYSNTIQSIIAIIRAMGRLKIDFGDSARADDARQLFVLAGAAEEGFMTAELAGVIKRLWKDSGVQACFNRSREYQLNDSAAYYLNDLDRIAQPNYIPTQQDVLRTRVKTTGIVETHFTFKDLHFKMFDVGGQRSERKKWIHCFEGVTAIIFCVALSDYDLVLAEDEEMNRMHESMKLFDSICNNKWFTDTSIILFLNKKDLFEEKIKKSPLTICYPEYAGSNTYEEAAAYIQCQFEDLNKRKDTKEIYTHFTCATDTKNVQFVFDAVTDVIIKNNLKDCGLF
Sequence of 3',5'-cyclic-AMP phosphodiesterase 4B (Homo sapiens) (Q07343 whole entry, looked up): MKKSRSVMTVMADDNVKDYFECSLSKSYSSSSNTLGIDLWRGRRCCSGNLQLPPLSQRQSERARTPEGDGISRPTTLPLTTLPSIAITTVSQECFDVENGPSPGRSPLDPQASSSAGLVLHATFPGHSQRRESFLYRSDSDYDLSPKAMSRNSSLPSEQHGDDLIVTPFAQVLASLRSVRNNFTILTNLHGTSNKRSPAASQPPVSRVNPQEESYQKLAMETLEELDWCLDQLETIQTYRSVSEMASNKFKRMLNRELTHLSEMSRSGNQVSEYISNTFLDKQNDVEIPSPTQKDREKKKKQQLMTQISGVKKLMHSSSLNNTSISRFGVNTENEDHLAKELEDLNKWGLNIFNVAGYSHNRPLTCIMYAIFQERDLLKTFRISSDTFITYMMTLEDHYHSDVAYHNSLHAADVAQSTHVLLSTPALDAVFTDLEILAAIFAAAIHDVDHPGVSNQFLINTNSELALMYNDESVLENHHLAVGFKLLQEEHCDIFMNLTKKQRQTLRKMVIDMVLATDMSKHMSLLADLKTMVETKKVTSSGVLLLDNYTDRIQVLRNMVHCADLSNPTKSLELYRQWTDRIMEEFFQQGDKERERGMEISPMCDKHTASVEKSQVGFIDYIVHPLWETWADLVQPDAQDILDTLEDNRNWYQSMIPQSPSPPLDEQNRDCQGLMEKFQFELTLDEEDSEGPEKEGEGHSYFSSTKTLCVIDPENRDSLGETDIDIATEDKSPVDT
Sequence of DNA dC->dU-editing enzyme APOBEC-3G (Homo sapiens) (Q9HC16 whole entry, looked up): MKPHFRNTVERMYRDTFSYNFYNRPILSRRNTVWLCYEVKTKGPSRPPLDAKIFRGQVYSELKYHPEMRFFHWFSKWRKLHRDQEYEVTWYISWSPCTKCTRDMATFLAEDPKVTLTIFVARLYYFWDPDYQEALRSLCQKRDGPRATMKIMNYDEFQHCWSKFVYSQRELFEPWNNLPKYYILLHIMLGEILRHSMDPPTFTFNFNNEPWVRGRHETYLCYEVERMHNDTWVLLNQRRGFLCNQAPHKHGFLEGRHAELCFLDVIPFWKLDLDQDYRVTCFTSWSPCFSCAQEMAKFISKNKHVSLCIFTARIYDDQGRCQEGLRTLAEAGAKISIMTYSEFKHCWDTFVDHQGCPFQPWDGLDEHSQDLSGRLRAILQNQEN
Sequence of Cytochrome P450 1A2 (Homo sapiens) (P05177 whole entry, looked up): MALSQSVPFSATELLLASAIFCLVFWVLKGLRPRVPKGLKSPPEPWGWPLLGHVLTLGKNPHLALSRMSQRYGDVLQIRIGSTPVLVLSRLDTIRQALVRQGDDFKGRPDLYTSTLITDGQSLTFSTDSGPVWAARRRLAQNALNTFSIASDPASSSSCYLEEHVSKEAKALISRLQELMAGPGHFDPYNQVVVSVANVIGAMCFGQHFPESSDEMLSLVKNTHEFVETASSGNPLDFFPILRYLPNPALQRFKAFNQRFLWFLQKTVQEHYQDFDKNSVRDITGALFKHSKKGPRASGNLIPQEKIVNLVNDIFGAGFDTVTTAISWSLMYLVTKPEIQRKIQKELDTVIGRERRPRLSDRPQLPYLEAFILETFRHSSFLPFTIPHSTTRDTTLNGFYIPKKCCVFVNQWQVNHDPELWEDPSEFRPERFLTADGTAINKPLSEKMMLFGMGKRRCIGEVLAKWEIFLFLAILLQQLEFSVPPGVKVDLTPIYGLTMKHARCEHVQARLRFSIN
Sequence of Alpha-galactosidase (Coffea arabica) (Q42656 whole entry, looked up): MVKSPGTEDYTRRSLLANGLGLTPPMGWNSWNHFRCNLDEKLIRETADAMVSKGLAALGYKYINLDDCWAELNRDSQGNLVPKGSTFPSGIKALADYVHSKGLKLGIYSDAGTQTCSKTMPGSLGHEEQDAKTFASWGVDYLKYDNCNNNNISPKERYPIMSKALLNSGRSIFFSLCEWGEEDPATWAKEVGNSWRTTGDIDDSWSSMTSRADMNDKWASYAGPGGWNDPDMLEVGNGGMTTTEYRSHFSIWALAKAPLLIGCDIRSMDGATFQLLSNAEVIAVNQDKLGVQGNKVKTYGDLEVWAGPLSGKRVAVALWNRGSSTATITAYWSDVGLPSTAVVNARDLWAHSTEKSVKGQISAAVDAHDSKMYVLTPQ
Sequence of Ubiquitin carboxyl-terminal hydrolase 1 (Homo sapiens) (O94782 whole entry, looked up): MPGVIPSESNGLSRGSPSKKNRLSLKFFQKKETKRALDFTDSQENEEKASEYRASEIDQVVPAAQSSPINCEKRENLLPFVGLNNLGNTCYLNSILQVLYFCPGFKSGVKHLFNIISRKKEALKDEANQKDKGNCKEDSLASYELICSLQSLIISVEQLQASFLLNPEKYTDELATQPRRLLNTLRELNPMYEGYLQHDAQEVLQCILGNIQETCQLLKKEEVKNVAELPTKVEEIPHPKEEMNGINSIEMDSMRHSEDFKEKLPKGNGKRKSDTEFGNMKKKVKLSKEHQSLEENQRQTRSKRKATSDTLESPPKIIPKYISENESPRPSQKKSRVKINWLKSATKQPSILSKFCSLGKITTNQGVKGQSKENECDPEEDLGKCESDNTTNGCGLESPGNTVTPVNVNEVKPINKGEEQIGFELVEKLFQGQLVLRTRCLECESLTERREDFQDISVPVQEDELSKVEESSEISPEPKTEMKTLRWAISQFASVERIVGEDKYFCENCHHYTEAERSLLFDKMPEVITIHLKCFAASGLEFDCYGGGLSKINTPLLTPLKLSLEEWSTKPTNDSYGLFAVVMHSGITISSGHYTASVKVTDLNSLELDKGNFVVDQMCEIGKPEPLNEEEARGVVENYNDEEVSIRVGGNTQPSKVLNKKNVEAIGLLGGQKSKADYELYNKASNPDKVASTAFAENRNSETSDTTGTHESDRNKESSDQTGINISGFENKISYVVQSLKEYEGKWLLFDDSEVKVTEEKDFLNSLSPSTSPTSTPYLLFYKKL
Sequence of Alpha-galactosidase A (Homo sapiens) (P06280 whole entry, looked up): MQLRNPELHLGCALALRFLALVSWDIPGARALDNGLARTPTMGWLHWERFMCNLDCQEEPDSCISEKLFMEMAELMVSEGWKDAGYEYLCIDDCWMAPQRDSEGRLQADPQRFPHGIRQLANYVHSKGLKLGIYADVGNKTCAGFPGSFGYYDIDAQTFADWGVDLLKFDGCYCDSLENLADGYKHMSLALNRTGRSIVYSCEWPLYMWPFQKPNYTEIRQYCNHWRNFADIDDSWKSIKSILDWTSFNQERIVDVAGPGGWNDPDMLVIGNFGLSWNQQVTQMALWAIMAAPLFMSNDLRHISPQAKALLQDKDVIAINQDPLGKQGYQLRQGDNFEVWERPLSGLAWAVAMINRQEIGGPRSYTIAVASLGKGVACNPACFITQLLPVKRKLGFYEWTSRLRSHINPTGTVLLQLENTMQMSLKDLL

C[C@H](N)Cc1cnc[nH]1
inactive: outcome [1] | activity change, negative = inhibition [2] 4.34% | outcome [3] | Potency [4] > 46 µM | Potency [5] > 46 µM | outcome [6] | Potency [7] | outcome [8] | outcome [9] | outcome [10] | outcome [11] | outcome [12] | outcome [13] | outcome [14] | Potency [15] | Potency [16] | Potency [17] | Potency [18]

CC(=O)O[C@@H]1CN2CCC1CC2
-10.5%: max response [20, 21]
-8.98%: max response [20, 22]
inactive: Potency [19] | Potency [4] > 46 µM | Potency [5] > 46 µM | outcome [6] | Potency [7] | activity change, negative = inhibition [20] 2.83% | Potency [15] | Potency [16] | Potency [17] | Potency [18]

CC(=O)N1CC[N+](C)(C)CC1
-0.222%: max response [20, 22]
-4.3%: max response [20, 21]
inactive: Potency [19] | Potency [4] > 46 µM | Potency [5] > 46 µM | outcome [6] | Potency [7] | activity change, negative = inhibition [20] 2.08% | Potency [16] | Potency [17] | Potency [18]

CN1[C@@H]2CC[C@H]1CC(O[C@@H](c1ccccc1)c1ccc(Cl)cc1)C2 (stereo not given in full)
inactive: outcome [1] | Potency [19] | outcome [3] | Potency [4] > 46 µM | Potency [5] > 46 µM | outcome [8] | outcome [9] | outcome [10] | outcome [11] | outcome [12] | outcome [13] | outcome [14] | Potency [16] | Potency [17] | Potency [18]
active: activity change, negative = inhibition [2] -69.3%

CCOC(=O)c1ncn2c1[C@H]1CCCN1C(=O)c1cc(OC)ccc1-2
inactive: outcome [1] | Potency [19] | activity change, negative = inhibition [2] 7.15% | outcome [3] | Potency [4] > 46 µM | Potency [5] > 46 µM | outcome [6] | Potency [7] | outcome [8] | outcome [9] | outcome [10] | outcome [11] | outcome [12] | outcome [13] | outcome [14] | Potency [15] | Potency [16] | Potency [17] | Potency [18]

COc1ccc(CNC(=O)/C=C\c2ccc3[nH]cc(CCN(C)C)c3c2)cc1
inactive: outcome [1] | Potency [19] | activity change, negative = inhibition [2] -13.5% | outcome [3] | Potency [4] > 46 µM | Potency [5] > 46 µM | outcome [6] | Potency [7] | outcome [8] | outcome [9] | outcome [10] | outcome [11] | outcome [12] | outcome [13] | outcome [14] | Potency [15] | Potency [16] | Potency [17] | Potency [18]
